From PubChem BioAssay AID640 (Columbia University Molecular Screening Center, 2007) come the findings set out here.

Screen size: about 96,000 compounds; about 200 (0.21%) were called active.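 Rule for the calls: active = inhibition at 2 µM at or above a set limit, the screen mean plus 3 SD (cut at about 24% in these data); inactive = the rest.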 This excerpt belongs to a sample that is enriched for actives.

For the assay, the target named is Tyrosine-protein phosphatase non-receptor type 22 (Homo sapiens) (UniProt Q9Y2R2). Description: PTPN22 phosphatase inhibitors, primary screen, biochemical, DiFMUP fluorescence, 2 µM (AID 640).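 Note: 0% = DMSO with enzyme and 100% = enzyme fully blocked by orthovanadate.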 The following applies: recombinant LYP catalytic domain, at 2 µM, hits give high values.
Tyrosine-protein phosphatase non-receptor type 22 (Homo sapiens), sequence (Q9Y2R2 whole entry, looked up, the tested form may be a part): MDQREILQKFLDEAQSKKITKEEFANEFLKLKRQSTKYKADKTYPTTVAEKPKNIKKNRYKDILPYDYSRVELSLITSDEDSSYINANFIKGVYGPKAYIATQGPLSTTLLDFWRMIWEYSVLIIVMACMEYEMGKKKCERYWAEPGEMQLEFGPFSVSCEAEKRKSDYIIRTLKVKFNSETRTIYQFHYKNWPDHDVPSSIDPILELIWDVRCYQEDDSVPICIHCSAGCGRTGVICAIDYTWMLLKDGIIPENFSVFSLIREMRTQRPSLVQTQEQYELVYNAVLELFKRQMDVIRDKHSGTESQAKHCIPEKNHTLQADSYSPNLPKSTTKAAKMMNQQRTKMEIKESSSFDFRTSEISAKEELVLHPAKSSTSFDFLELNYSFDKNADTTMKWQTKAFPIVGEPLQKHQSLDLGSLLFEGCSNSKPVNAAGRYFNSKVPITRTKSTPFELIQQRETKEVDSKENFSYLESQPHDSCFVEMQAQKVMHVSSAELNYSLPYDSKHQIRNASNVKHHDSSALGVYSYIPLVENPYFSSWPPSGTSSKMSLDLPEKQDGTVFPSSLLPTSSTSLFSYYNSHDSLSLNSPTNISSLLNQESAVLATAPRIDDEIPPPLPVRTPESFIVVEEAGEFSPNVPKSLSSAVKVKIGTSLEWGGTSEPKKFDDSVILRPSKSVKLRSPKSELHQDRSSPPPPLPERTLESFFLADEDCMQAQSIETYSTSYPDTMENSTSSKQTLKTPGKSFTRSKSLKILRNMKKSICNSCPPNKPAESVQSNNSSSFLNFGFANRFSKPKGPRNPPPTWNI
Usually inhibition stands for the drop in the measured response relative to a control, in per cent. As to `O=[N+]([O-])c1ccc(N2CCN(S(=O)(=O)c3ccc4ccccc4c3)CC2)cc1NCc1ccco1`, the inhibition is 4.1% (inactive). The same measure for `COC(=O)CSc1nnc(-c2cccnc2)o1`: 4.2% (inactive); for `CCOc1ccc(N=C2NC(=O)S/C2=C\c2ccc(O)cc2)cc1`: -3.4% (inactive); for `CC(=O)Oc1ccc(C(C)=O)c2c1OCCO2`: -11.9% (inactive). The value for `COc1cccc(-c2nnc(NC(=O)c3ccc(S(=O)(=O)N(CC(C)C)CC(C)C)cc3)o2)c1` was 24.4% (active); that for `O=C(CN(c1ccccc1)S(=O)(=O)c1ccc(Cl)cc1)Nc1ccccc1C(=O)N1CCCC1` was 3% (inactive); that for `COc1ccc(NC(=O)CSc2nc(N)c(-c3ccccc3)c(=O)[nH]2)cc1` was -3.5% (inactive). The value for `c1ccc(-c2nccc(-c3ccc(-n4cnc5ccccc54)cc3)n2)nc1` was 39.8% (active); that for `Oc1ccc2ccc3cccc[n+]3c2c1` was 2.8% (inactive); that for `COc1ccc(-n2cnc3cc(NCc4ccco4)ccc32)cc1` was 6.5% (inactive). Consider `CCOC(=O)NNC(=O)c1ccc(Cl)cc1`, for which the inhibition is -7.6% (inactive).

As to `COn1c(=O)c(=O)n(OC)c2ccccc21`, the inhibition is 3.4% (inactive). As to `N#Cc1ccccc1CN1C(=O)S/C(=C/c2cccn2-c2cccc(C(=O)O)c2)C1=O`, the inhibition was 32.6% (active). Consider `CC(=O)NC1(c2cccc(F)c2)CCN(CC(=O)NC(C)C)CC1`, for which the inhibition is -6.7% (inactive).

Consider `COC(=O)c1c(CCl)noc1C(=O)NC(C)C`, for which the inhibition is -0.4% (inactive).

As for `O=C(NCc1ccco1)C1(c2ccc(Cl)cc2)CCCC1`, the inhibition was -8.9% (inactive). The same measure for `CCSc1nc(-c2ccc(OC)cc2)cc(-c2ccc(OC)cc2)c1C#N`: -15.9% (inactive); for `c1ccc(CSc2ncnc3c2sc2nc(N4CCOCC4)c4c(c23)CCCC4)cc1`: 10.1% (inactive); for `CCOC(=O)C1=C(CSc2nnnn2C)N(C)C(=O)NC1c1ccccc1` (stereo unspecified): 6.4% (inactive). The value for `CCOC(=O)c1c(C)nc2c(c1C)c(=O)oc1ccccc12` was -31.8% (inactive). The same measure for `O=C(CSc1ccccc1)Nc1ccc(NC(=O)c2ccco2)cc1`: 8.9% (inactive); for `COc1ccc(C(C#N)Nc2ccccc2C)cc1` (stereo unspecified): 7.5% (inactive). `O=C1N=C(N2CCOCC2)S/C1=C\C=C/c1ccccc1`: the inhibition was 0.2% (inactive). The value for `Cc1cc(Cl)c(S(=O)(=O)N(C)C)cc1OCC(N)=O` was -3.7% (inactive).

With `COc1ccc(Nc2cc(=O)oc3ccccc23)cc1`, the inhibition was 5% (inactive).

On to `COc1ccccc1NC(=O)CSc1nnc(C)n1CC1CCCO1` (stereo unspecified), for which the inhibition is -14.6% (inactive). The value for `Cc1nc2cc(NC(=O)NCc3ccccc3)ccc2o1` was -5.6% (inactive); that for `Cc1cc(C)c(NC(=O)CN2CCOCCOCCOCCOCC2)c(C)c1` was 3.4% (inactive); that for `CCOC(=O)c1nc(C)n(-c2ccc(Cl)cc2Cl)n1` was -1.3% (inactive). The value for `CN(C)c1nc(N)nc(CSc2ccccn2)n1` was -6.7% (inactive); that for `CCOC(=O)CN(Cc1ccc(OC)c(OC)c1)S(=O)(=O)c1ccc(OC)cc1` was 4.6% (inactive).

`CCCCN1C(=O)/C(=C2/C=CC=CN2C)SC1=S`: the inhibition was -5.6% (inactive). The value for `O=C(Nc1ccccc1C(=O)NCCCn1ccnc1)c1ccc(Cl)cc1Cl` was 4.3% (inactive); that for `CCCCN(CC)CCCNC(=O)CS(=O)(=O)Cc1nc(-c2cccc(OC)c2)oc1C` was 4.8% (inactive); that for `Cc1cc(/C=C2/SC(=O)N(CC(=O)OC(C)C)C2=O)c(C)n1C` was 9.2% (inactive). The same measure for `CC(C)(C)NC(=O)CSC(=Nc1ccccc1F)NC#N`: 11.7% (inactive).

As to `CCOC(=O)c1c(NC(C)=O)sc2c(O)c(Br)ccc12`, the inhibition is 7.9% (inactive).

`COc1ccc(Br)cc1CN1CCN(C(=O)c2cccc(OC)c2OC)CC1`: the inhibition is 0.1% (inactive). Consider `CCc1ccc2c(c1)C1(NN=C(c3ccccc3)S1)C(=O)N2` (stereo unspecified), for which the inhibition is 15.3% (inactive).

With `O=C(Nc1cccc2ncccc12)C(Cl)(Cl)Cl`, the inhibition was -4% (inactive). As to `CCn1nc(C)c(NC(=O)/C=C/c2ccc(OC)c(COc3ccc(Br)cc3)c2)c1C`, the inhibition is 13.3% (inactive).

`CC(c1ccco1)N(C(=O)Nc1ccccc1)C1CCCCC1` (stereo unspecified): the inhibition is -2% (inactive). The same measure for `CCC(=O)NCCc1nc2ccccc2n1CC`: -1% (inactive); for `O=C(CN1CCN(S(=O)(=O)c2ccc(Cl)s2)CC1)NCc1ccc(Cl)cc1`: -18.4% (inactive); for `O=C1CSC(c2ccc(Cl)cc2)N1` (stereo unspecified): -5.4% (inactive).

With `O=C(/C=C/c1ccccc1)N/C(=C/c1ccccc1)C(=O)Nc1ccccc1O`, the inhibition was 10% (inactive).

On to `O=Cc1c(N2CCN(c3cccc(Cl)c3)CC2)nc2ccccn2c1=O`, for which the inhibition was -12.5% (inactive). With `CNC(=O)c1nnc(Cc2ccc(Cl)cc2)o1`, the inhibition was -2.1% (inactive). The same measure for `CCn1nccc1C(=O)Nc1ccc(Cl)c(Cl)c1`: -0.3% (inactive); for `Cn1c(=O)c2c(nc(N3CCOCC3)n2CCNC2=NCCC2)n(C)c1=O`: -6.1% (inactive); for `CCSc1nnc(NC(=O)c2ccc(C)cc2)s1`: -2.4% (inactive).

Regarding `CS(=O)(=O)N(CC(=O)Nc1ccc(Cl)c(Cl)c1)C1CCCCC1`, the inhibition was -10% (inactive).

With `CC(=O)c1cnc(SCCN2C(=O)c3ccccc3C2=O)nc1C`, the inhibition is -4.7% (inactive). The same measure for `Cc1cccc(NC(=O)N(Cc2cc3cc(C)cc(C)c3[nH]c2=O)CC2COCCO2)c1` (stereo unspecified): 2.6% (inactive); for `Cc1csc2ncc(C(=O)N(Cc3ccccc3)c3ccccn3)c(=O)n12`: -3.8% (inactive); for `Cc1cc2nc(SCCN3CCOCC3)[nH]c2cc1C`: -1% (inactive). The same measure for `C=CCOC(=O)C1=C(C)NC(SCC(=O)OCC)=C(C#N)C1c1ccc(C)cc1` (stereo unspecified): -1.5% (inactive). The same measure for `O=C(/C=C/NNC(=O)c1cccc(Br)c1)c1ccccc1`: 5.3% (inactive); for `O=C(ON=C1CCN(S(=O)(=O)c2ccccc2)CC1)c1ccc(Cl)cc1`: -19.3% (inactive); for `Cc1cc(S(=O)(=O)NC2CCCCC2)ccc1OCC(=O)NCc1cccnc1`: -9.7% (inactive).

Turning to `Cc1ccc(N2CCN(/N=C/c3cccs3)CC2)cc1`, the inhibition was 9.9% (inactive). The value for `O=C(c1ccc(F)cc1)c1c[nH]c(C(=O)NCc2cccnc2)c1` was -21.4% (inactive); that for `COc1ccc(S(=O)(=O)NCc2ccc(C(=O)N(C)Cc3ccco3)cc2)cc1` was -6% (inactive); that for `O=C(Oc1ccccc1)Oc1ccc2c(c1)oc(=O)c1ccccc12` was -1.7% (inactive). The same measure for `Nc1c(-c2cccc(Cl)c2)cnn1-c1cccc([N+](=O)[O-])c1`: -9.9% (inactive); for `O=C(NCCCCc1ccccc1)C1CC(c2ccc([N+](=O)[O-])cc2)=NO1` (stereo unspecified): -3.2% (inactive); for `COc1ccc(CNCCCO)cc1OC`: 2.8% (inactive). The same measure for `O=S(=O)(NN=C1CCCCCCC1)c1ccc(Br)cc1`: 6.1% (inactive); for `O=C(c1ccc(CN2CCOCC2)cc1)N1CCN(c2ccccc2F)CC1`: -7.2% (inactive); for `Cc1cc([N+](=O)[O-])c(NC2CCCCC2)c([N+](=O)[O-])c1`: 6.5% (inactive).

Turning to `COc1ccc(-n2c(C)csc2=S)cc1`, the inhibition is -3.8% (inactive). With `CC(C)n1c(-c2cccs2)nc2ccccc21`, the inhibition is -3.5% (inactive). The same measure for `Cc1ccc2oc(=O)c3cnn(CC(=O)N(Cc4ccco4)C4CCCCC4)c3c2c1`: 3.6% (inactive). On to `Cc1ccc(-c2nc3ccccc3[nH]2)cc1N`, for which the inhibition was 0.9% (inactive).

With `O=C(Cn1c(-c2ccc(Cl)cc2)noc1=O)N1CCN(c2ccccc2F)CC1`, the inhibition is 27.2% (active). The same measure for `O=C(c1ccc2c(c1)OCO2)N1CCN(C(=O)c2ccco2)CC1`: -5% (inactive); for `COc1ccc(-c2noc(CSc3ccc(C)cc3)n2)cc1`: 6.7% (inactive). The value for `CCOCCCNC(=O)C(NC(=O)c1ccc(=O)[nH]c1)c1ccc(C)cc1` (stereo unspecified) was 3% (inactive).

Regarding `COCCN(C(=O)c1ccco1)c1nnc(-c2ccc(OC)cc2)s1`, the inhibition is 10.8% (inactive).

With `COc1cc(S(=O)(=O)N(Cc2cccs2)C2CC2)ccc1-n1cnnn1`, the inhibition is -4.5% (inactive). The value for `CCC(=O)Oc1cccc(C(=O)Nc2ccc(-c3nnc(-c4ccco4)o3)cc2)c1` was 8.1% (inactive).
